This test relates to Ba/F3 Cytotoxicity. Description: JAK2V617F kinase, IRF1 reporter and Ba/F3 cytotoxicity panel, late-stage follow-up, HEL and Ba/F3 cells (AID 2165).

Unmarked numbers belong to inactive results. Activity calls are given as the source filed them. Rule as the data show it: active = IC50 below about 9 µM; inactive = the rest.

By IC50 is commonly meant the concentration needed to halve the response being measured. For `N#C/C(=C\c1ccc(O)c(O)c1)C(=O)NCCCCc1ccccc1`, the IC50 is 0.33 µM (active). Take `Cc1[nH]c(=O)c(C(=O)/C=C/c2ccccc2)c2c1CCCC2`: the IC50 was 0.89 µM (active). Take `COc1cc2ncnc(Nc3cccc(Cl)c3)c2cc1OC`: the IC50 is more than 40 µM. `COc1cc2ncnc(Nc3ccc(OC(F)(F)F)cc3)c2cc1OC`: the IC50 was more than 40 µM. The value for `Cc1cccc(OCC(=O)Nc2ccc(C)c(C)c2)c1` was more than 40 µM; that for `Cc1ccc(O)c(NC(=O)COc2ccccc2Cl)c1` was 0.0217 µM (active). As to `Cc1nnc(NC(=O)COc2ccccc2)s1`, the IC50 was more than 40 µM. As to `COc1ccc(Cl)cc1NC(=O)NC(C)c1ccncc1` (stereo not drawn), the IC50 is more than 40 µM. With `Cc1ccc(O)c(NC(=O)COc2ccc(C)c(C)c2)c1`, the IC50 was 5.02 µM (active). The result for `Cc1ccc(O)c(NC(=O)COc2ccc(C3CCCCC3)cc2)c1` reads 3.91 µM (active). Take `Cc1[nH]c(=O)c(C(=O)C=Cc2ccc(C(C)C)cc2)c2c1CCCC2`: the IC50 is 2.74 µM (active).

Turning to `CCS(=O)(=O)c1ccc(O)c(NC(=O)COc2cccc(C)c2)c1`, the IC50 was more than 40 µM.

With `Cc1cccc(OCC(=O)Nc2cccc(O)c2)c1`, the IC50 is more than 40 µM.

Turning to `Cc1ccc(C=CC(=O)c2c3c(c(C)[nH]c2=O)CCCC3)cc1`, the IC50 is 3.34 µM (active).

Take `Cc1[nH]c(=O)c(C(=O)C=Cc2ccc(Cl)cc2Cl)c2c1CCCC2`: the IC50 is 1.45 µM (active). Take `Cc1cc(C)c(C(=O)/C=C/c2ccccc2F)c(=O)[nH]1`: the IC50 is 0.69 µM (active).

`N#C/C(=C\c1ccc(O)c(O)c1)C(=O)NCCc1ccccc1`: the IC50 was 0.3 µM (active).

`COCCOc1cc2ncnc(Nc3cccc(C#Cc4ccc(O)cc4)c3)c2cc1OCCOC`: the IC50 is 3.68 µM (active).

Consider `O=C(COc1ccccc1)Nc1ncccn1`, for which the IC50 was more than 40 µM. In the case of `O=C(C=Cc1ccccc1F)c1c(-c2ccccc2)c2ccccc2[nH]c1=O`, the IC50 is 0.37 µM (active). On to `Cc1cccc(OCC(=O)Nc2ccccc2F)c1`, for which the IC50 was more than 40 µM. Take `COc1ccccc1/C=C/C(=O)c1c2c(c(C)[nH]c1=O)CCCC2`: the IC50 was 1.06 µM (active). For `Cc1cc2ncc(-c3ccc(O)c(O)c3)nc2cc1C`, the IC50 was 0.36 µM (active).

In the case of `COCCOc1cc2ncnc(Nc3cccc(C#Cc4ccc(-c5ccccc5)cc4)c3)c2cc1OCCOC`, the IC50 was more than 40 µM. On to `Cc1cc(C)cc(NC(=O)COc2cccc(C)c2)c1`, for which the IC50 was more than 40 µM. Take `Cc1cccc(NC(=O)COc2cccc(C)c2)c1`: the IC50 was more than 40 µM.

For the compound `COc1cc2ncnc(Nc3ccccc3)c2cc1OC`, the IC50 is more than 40 µM. As for `COc1cc2ncnc(Sc3ccc(Cl)cc3)c2cc1OC`, the IC50 is more than 40 µM. For the compound `CCc1cccc(Nc2ncnc3cc(OCCOC)c(OCCOC)cc23)c1`, the IC50 is more than 40 µM. For the compound `COc1cc(/C=C(\C#N)C(N)=O)cc(CSc2nc3ccccc3s2)c1O`, the IC50 was 7.61 µM (active).

With `Cc1[nH]c(=O)c(C(=O)C=Cc2ccc(Cl)cc2)c2c1CCCC2`, the half-inhibitory concentration (IC50) is 2.48 µM (active). For the compound `COc1cc2ncnc(Sc3ccc(C)cc3)c2cc1OC`, the IC50 is 3.68 µM (active). For `Cc1[nH]c(=O)c(C(=O)C=Cc2ccc(I)cc2)c2c1CCCC2`, the IC50 was more than 40 µM. As for `Cc1ccc(O)c(NC(=O)COc2ccc(Br)cc2)c1`, the IC50 is 2.43 µM (active). The result for `Cc1ccc(O)c(NC(=O)COc2ccc(F)cc2)c1` reads 0.0825 µM (active). On to `COc1cc2ncnc(NC3CCCCC3)c2cc1OC`, for which the IC50 was more than 40 µM. Regarding `C=CCNc1ncnc2cc(OC)c(OC)cc12`, the IC50 is more than 40 µM.

Regarding `COc1ccc(OCC(=O)Nc2cc(C)ccc2O)cc1`, the IC50 is 2.01 µM (active).

These data come from PubChem BioAssay AID2165 (The Scripps Research Institute Molecular Screening Center, 2009).
